# Measured values published in the supplement of paper PMC13172266.
# Assays:
# Test in all cases: cell proliferation relative to vehicle (% of vehicle); higher = less growth inhibition
# Conditions in all cases: 72 h
# [1] = tested on: U2932 TK216-resistant clone 2
# Summary of the method: (§1)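 Each of 348 targeted inhibitors was tested at 500 nM or 50 nM for 72 h on U2932 cells, both parental and two clones resistant to an ETS-targeting agent. Readout was by MTT with absorbance read on a Cytation 3. Proliferation appears as percent of proliferating cells relative to vehicle (DMSO).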
# [2] = tested on: U2932 TK216-resistant clone 3
# Summary of the method: as §1
# U2932 parental = tested on: U2932 parental
# Summary of the method: as §1
Structure (SMILES),cell proliferation ([1]; 50 nM),cell proliferation ([1]; 500 nM),cell proliferation ([2]; 50 nM),cell proliferation ([2]; 500 nM),cell proliferation (U2932 parental; 50 nM),cell proliferation (U2932 parental; 500 nM)
O=C(NC[C@H](O)CO)c1ccncc1Nc1ccc(I)cc1F,91,88.5,95.7,94.7,92.2,89.5
COc1cc2ncnc(Oc3ccc(CC(=O)Nc4cnn(C(C)C)c4)cc3)c2cc1OC,100,104,104,98.5,97.7,95.7
C[C@H](NC(=O)/C(C#N)=C/c1cccc(Br)n1)c1ccccc1,108,111,109,102,105,102
Cc1cc(CS(=O)(=O)c2ccccc2)cc(OCc2ccc(CN3CCC[C@@H]3CO)cc2)c1,105,90.6,106,97.9,97.2,107
CCCCOc1c(C(=O)c2c(F)cc(C)cc2F)c[nH]c2nncc1-2,78.8,59.3,92.2,58.9,89.3,77.1
CCOC(=O)C1=C(N)Oc2ccc(Br)cc2C1C(C#N)C(=O)OCC (stereo unspecified),103,95.7,109,100,98.4,97.6
O=C(NOCC1CC1)c1ccc(F)c(F)c1Nc1ccc(I)cc1Cl,102,90.6,98.5,90.8,96.2,95.7
CCNC(=O)c1noc(-c2cc(C(C)C)c(O)cc2O)c1-c1ccc(CN2CCOCC2)cc1,4.68,4.69,21.4,21.1,3.32,3.9
COc1cc(Nc2ncc(F)c(Nc3ccc4c(n3)N(COP(=O)(O)O)C(=O)C(C)(C)O4)n2)cc(OC)c1OC [Fostamatinib (R788)],96.7,92.8,97.2,95,96.7,93.6
Cc1[nH]nc2ccc(-c3cncc(OC[C@@H](N)Cc4ccccc4)c3)cc12,95.6,41.7,99.4,40.6,93.5,31.7
COc1cc2c(c(OC)c1OC)-c1c(cc3c(c1OC)OCO3)CC(C)C(C)C2 (stereo unspecified) [Schisandrin B (Sch B)],99.1,104,108,97.6,97.2,95.9
CCn1c(-c2nonc2N)nc2c(C#CC(C)(C)O)ncc(OC[C@H]3CCCNC3)c21,91.1,54.1,97,66.9,90.5,58.6
CCC[C@H](NC(=O)/C(C#N)=C/c1cccc(Br)n1)c1ccccc1 [Degrasyn (WP1130)],105,102,106,94.8,92.5,86.4
CNC(=O)c1ccccc1Sc1ccc2c(/C=C/c3ccccn3)n[nH]c2c1 [Axitinib],110,92.8,102,92.8,95.6,87.4
O=C(/C=C\n1cnc(-c2cc(C(F)(F)F)cc(C(F)(F)F)c2)n1)NNc1cnccn1,87.7,36.3,58.9,57.6,82.9,44.1
CC(=O)O[C@H]1C(=O)[C@@]2(C)[C@H]([C@H](OC(=O)c3ccccc3)[C@]3(O)C[C@H](OC(=O)[C@H](O)[C@@H](NC(=O)c4ccccc4)c4ccccc4)C(C)=C1C3(C)C)[C@]1(OC(C)=O)CO[C@@H]1C[C@@H]2O [Paclitaxel],11.2,14.3,6.88,4.73,11.2,9.85
COc1ccc(F)c(F)c1C(=O)c1cnc(NC2CCN(S(C)(=O)=O)CC2)nc1N,92,53.5,89.4,66.7,90.5,63.3
Cn1cc(/C=C2\C(=O)Nc3cccnc32)c2ccccc21,102,105,106,105,97.2,90
Cc1[nH]c2ccccc2c1CCNCc1ccc(/C=C/C(=O)NO)cc1 [Panobinostat (LBH589)],14.9,4.33,12.9,11.5,9.5,0.518
COc1cc2c(NC3CCN(CC4CCCCC4)CC3)nc(N3CCCN(C(C)C)CC3)nc2cc1OCCCN1CCCCC1,95.3,105,91.4,115,96.3,110
Cn1cnc([N+](=O)[O-])c1Sc1ncnc2[nH]cnc12 [Azathioprine],100,98.4,103,103,97.5,103
Cn1c(Nc2ccc(C(F)(F)F)cc2)nc2cc(Oc3ccnc(-c4ncc(C(F)(F)F)[nH]4)c3)ccc21,96.1,80.7,98.8,96.7,95.6,88
NC1(c2ccc(-c3nc4ccn5c(=O)[nH]nc5c4cc3-c3ccccc3)cc2)CCC1,101,70.1,97.5,74.9,96.8,68.4

Structure (SMILES),cell proliferation ([1]; 50 nM),cell proliferation ([1]; 500 nM),cell proliferation ([2]; 50 nM),cell proliferation ([2]; 500 nM),cell proliferation (U2932 parental; 50 nM),cell proliferation (U2932 parental; 500 nM)
CCOc1ccc(Cc2cc([C@@H]3O[C@H](CO)[C@@H](O)[C@H](O)[C@H]3O)ccc2Cl)cc1 [Dapagliflozin],103,103,101,107,103,96.2
CCCCNc1ncc2c(-c3ccc(CN4CCN(C)CC4)cc3)cn([C@H]3CC[C@H](O)CC3)c2n1,95.5,71.1,92,65.6,91.3,62.7
CCC(C)(C)C(=O)O[C@H]1C[C@@H](C)C=C2C=C[C@H](C)[C@H](CC[C@@H]3C[C@@H](O)CC(=O)O3)[C@H]21 [Simvastatin],91.4,88.7,98.4,89.1,90.5,87.4
Oc1c2ccccc2c2c3c(cccc13)N=N2,101,113,105,104,103,101
NC(=O)c1ncn([C@@H]2O[C@H](CO)[C@@H](O)[C@H]2O)c1N [Acadesine],88.9,94.5,98.7,98.1,102,98.4
COc1ccc(-c2ccc3c(N4CCOCC4)nc(N4C[C@@H](C)O[C@@H](C)C4)nc3n2)cc1CO,95.3,46.8,98.9,49.3,91.4,57.7
CN1CCN(CCCNc2ncc(Cl)c(-c3cc4c(C(=O)NC5CC5)cccc4s3)n2)CC1,101,86.5,98.2,99,95.3,100
"O=c1[nH]cc(F)c(=O)[nH]1 [Fluorouracil (5-Fluoracil, 5-FU)]",102,102,103,106,102,96.2
O=c1cc(N2CCOCC2)oc2c(-c3ccccc3)cccc12,110,102,100,97.3,105,105
Cn1cnc2c(F)c(Nc3ccc(Br)cc3Cl)c(C(=O)NOCCO)cc21 [Selumetinib (AZD6244)],106,95.8,97,90.1,99.3,101
CC1(C)CCC(CN2CCN(c3ccc(C(=O)NS(=O)(=O)c4ccc(NCC5CCOCC5)c([N+](=O)[O-])c4)c(Oc4cnc5[nH]ccc5c4)c3)CC2)=C(c2ccc(Cl)cc2)C1,74.5,29.9,84.4,35.1,90.7,66.9
Cc1cnc(-c2ccccc2C(C)C)nc1NCc1ccc(-n2ccnn2)cc1,108,97.8,105,108,101,98.5
CN1CCCN(C(=O)c2cccc(-c3ccc(/C=C4/C(=O)Nc5ccc(Cl)cc54)o3)c2)CC1,105,80.8,97,88.5,104,96.5
COc1cc(OCc2cccc(-c3ccccc3)c2C)cc(OC)c1CN1CCCC[C@H]1C(=O)O [PD-1/PD-L1 inhibitor 1],103,99.6,96.8,104,101,95.3
COc1ccc(C2=N[C@@H](c3ccc(Cl)cc3)[C@@H](c3ccc(Cl)cc3)N2C(=O)N2CCNC(=O)C2)c(OC(C)C)c1 [Nutlin-3],106,97.3,109,103,99.8,99.6
Cc1cc(C(C)Nc2ccccc2)c2nc(N3CCOCC3)cc(=O)n2c1 (stereo unspecified),103,101,105,98.3,102,92.9
O=C(c1cc(Cc2n[nH]c(=O)c3ccccc23)ccc1F)N1CCN(C(=O)C2CC2)CC1,103,99.3,103,103,99.6,94.9
CN1C(=O)C(Cc2c[nH]c3ccccc23)NC1=S (stereo unspecified) [Necrostatin-1],103,93.1,95.6,102,95,94.8
S=C(NCc1ccc2c(c1)OCO2)N1CCN(c2ncnc3c2oc2ccccc23)CC1 [Amuvatinib (MP-470)],102,109,107,104,100,101
C[C@]1(O)C[C@@H](c2nc(-c3ccc4ccc(-c5ccccc5)nc4c3)c3c(N)nccn32)C1 [OSI-906 (Linsitinib)],104,95.1,95.7,99.4,99.3,99.7
CCc1c2c(nc3ccc(OC(=O)N4CCC(N5CCCCC5)CC4)cc13)-c1cc3c(c(=O)n1C2)COC(=O)[C@]3(O)CC [Irinotecan],,,,,94.3,50.5
Nc1nc(Nc2ccc(S(N)(=O)=O)cc2)nn1C(=O)c1c(F)cccc1F,103,85.3,102,78.1,98.8,87.7
